Reference: PubChem BioAssay (NCI)
This is part of a sample that, as a whole, favours compounds with a hit. Of some 83,000 tested, about 20% had one in any assay.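 Interpretation: 100, growth as untreated; towards 0, rising growth inhibition; 0, no net growth; 0 to -100, cell death. Compounds scoring below 10 were considered active.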 The source made the active and inactive calls.

Tests used:
Test in all cases: NCI-60 one-dose screen, 48 h (100 = growth as untreated, 0 = no growth, -100 = all killed)
Conditions in all cases: 10 µM unless noted
SK-MEL-2 melanoma = tested on: SK-MEL-2 melanoma
EKVX NSCLC = tested on: EKVX NSCLC
SN12C renal = tested on: SN12C renal
UO-31 renal = tested on: UO-31 renal
TK-10 renal = tested on: TK-10 renal
ACHN renal = tested on: ACHN renal
CAKI-1 renal = tested on: CAKI-1 renal
CCRF-CEM leukemia = tested on: CCRF-CEM leukemia
A498 renal = tested on: A498 renal
MOLT-4 leukemia = tested on: MOLT-4 leukemia

Measured: growth

CCc1cc(O)ccc1Nc1cc(-c2ccc(-n3cccn3)cc2)[nH]n1
inactive: SK-MEL-2 melanoma 87.3% | EKVX NSCLC 63% | SN12C renal 73.5% | UO-31 renal 50.9% | TK-10 renal 98.6% | ACHN renal 43.9% | CAKI-1 renal 44.8% | CCRF-CEM leukemia 60.4%

O=C(CSc1nnc(-c2cccs2)n1-c1ccccc1)Nc1ccccc1
inactive: SK-MEL-2 melanoma 108% | EKVX NSCLC 76.7% | SN12C renal 83.5% | UO-31 renal 64.4% | TK-10 renal 105% | ACHN renal 59.6% | CAKI-1 renal 63.6% | CCRF-CEM leukemia 93.7%

Oc1[nH]c2ccc(Cl)cc2c1N=Nc1nc(N=Nc2c(O)[nH]c3ccc(Cl)cc23)nc(N2CCOCC2)n1
inactive: SK-MEL-2 melanoma 65.3% | EKVX NSCLC 85.2% | SN12C renal 43.9% | UO-31 renal 78.7% | TK-10 renal 118% | ACHN renal 74.5% | A498 renal 21.6% | CCRF-CEM leukemia 20.3% | MOLT-4 leukemia 62.5%

Brc1ccc2[nH]cc(-c3nn4cc(-c5nccs5)nc4s3)c2c1
active: UO-31 renal -48.1% | ACHN renal 3.16% | CAKI-1 renal -36.8%
inactive: SK-MEL-2 melanoma 81.4% | EKVX NSCLC 64.9% | SN12C renal 71.1% | TK-10 renal 98.3% | CCRF-CEM leukemia 17.1% | MOLT-4 leukemia 16.5%

CC(=C(c1ccc(OCCN(C)C)cc1)c1ccc(OCCN(C)C)cc1)c1ccc(Cl)cc1
active: SK-MEL-2 melanoma -59.4% | EKVX NSCLC -12.9% | SN12C renal -33.3% | UO-31 renal -64.8% | TK-10 renal -72.4% | ACHN renal -80.4% | A498 renal -76.1% | CCRF-CEM leukemia -45.2% | MOLT-4 leukemia -49.7%

O=C(CSc1nc2ccccc2c(=O)n1-c1ccccc1)N/N=C/c1ccc(Oc2ccc(Br)cc2)cc1
inactive: SK-MEL-2 melanoma 93% | EKVX NSCLC 60.7% | SN12C renal 40.7% | UO-31 renal 91.5% | TK-10 renal 101% | ACHN renal 91.4% | A498 renal 82.3% | CCRF-CEM leukemia 56.9% | MOLT-4 leukemia 55.5%

Cn1cc(-c2nn3cc(-c4ccncc4)nc3s2)c2cc(Br)ccc21
inactive: SK-MEL-2 melanoma 75.2% | EKVX NSCLC 45.7% | SN12C renal 67.7% | UO-31 renal 39.3% | TK-10 renal 113% | ACHN renal 68.9% | A498 renal 81.4% | CCRF-CEM leukemia 29.7% | MOLT-4 leukemia 12.9%

O=C1c2ccccc2C23C(=C(c4cncnc4)c4ccccc42)CCCN13 (configuration not stated)
inactive: SK-MEL-2 melanoma 106% | EKVX NSCLC 100% | SN12C renal 96.4% | UO-31 renal 85.6% | TK-10 renal 97% | ACHN renal 99.2% | CAKI-1 renal 78.5% | CCRF-CEM leukemia 102% | MOLT-4 leukemia 107%

CN(C)CCNc1ccc2ncc(C#Cc3cncc(C(=O)Nc4ccc(CN5CCN(C)CC5)c(C(F)(F)F)c4)c3)n2n1
inactive: UO-31 renal 77.8% | TK-10 renal 26.6% | ACHN renal 10.7%
active: SK-MEL-2 melanoma 0.656% | EKVX NSCLC 7.33% | SN12C renal -9.94% | CAKI-1 renal 3.13% | CCRF-CEM leukemia 5.95% | MOLT-4 leukemia -9.54%

CNC(=O)c1cc(-n2ccc3cc(NC(=O)Nc4ccc(N5CCN(C)CC5)c(C(F)(F)F)c4)ccc32)ccn1
inactive: SK-MEL-2 melanoma 87.2% | EKVX NSCLC 84.5% | SN12C renal 94.6% | UO-31 renal 42% | TK-10 renal 121% | ACHN renal 77.4% | CAKI-1 renal 85.8%
active: CCRF-CEM leukemia 7.32% | MOLT-4 leukemia -12.8%

Cc1ccc(N2CCN(C3=C(Cl)C(=O)c4ncccc4C3=O)CC2)cc1
active: ACHN renal 1.41% | CCRF-CEM leukemia 5.41%
inactive: SK-MEL-2 melanoma 94.4% | EKVX NSCLC 97% | SN12C renal 27.8% | UO-31 renal 32% | TK-10 renal 133% | A498 renal 111% | MOLT-4 leukemia 13.9%

O=C(/C=C/c1csc(Br)n1)NO
inactive: SK-MEL-2 melanoma 37.6% | EKVX NSCLC 37.5% | SN12C renal 68.7% | UO-31 renal 15.5% | CCRF-CEM leukemia 21.2%
active: TK-10 renal -9.31% | ACHN renal 8.2% | A498 renal -5.59% | MOLT-4 leukemia 9.51%

O=C(COc1ccc(/C=C2\C(=O)Nc3ccc(Cl)cc32)cc1)Nc1ccc(Cl)cc1
inactive: SK-MEL-2 melanoma 88.6% | EKVX NSCLC 74.9% | SN12C renal 53% | UO-31 renal 50.8% | TK-10 renal 112% | ACHN renal 33.3% | A498 renal 72.4% | CCRF-CEM leukemia 47.2% | MOLT-4 leukemia 55.5%

CC1(C)CC[C@]2(C(=O)NCCCCCCN(CCCN)CCCN)CC[C@]3(C)C(=CC[C@@H]4[C@@]5(C)CC[C@H](O)C(C)(C)[C@@H]5CC[C@]43C)[C@@H]2C1
inactive: SK-MEL-2 melanoma 113% | EKVX NSCLC 91.8% | SN12C renal 96.4% | UO-31 renal 85.7% | TK-10 renal 106% | ACHN renal 105% | A498 renal 117% | CCRF-CEM leukemia 105% | MOLT-4 leukemia 102%

C/C(=N\NC(=O)Nc1ccccc1)c1nnn(-c2ccc([N+](=O)[O-])cc2)c1C
inactive: SK-MEL-2 melanoma 104% | EKVX NSCLC 103% | SN12C renal 110% | UO-31 renal 72.4% | TK-10 renal 99.7% | ACHN renal 104% | A498 renal 105% | CCRF-CEM leukemia 105%

Cc1ccc2c(n1)C(=O)C(Cl)=C(Nc1ccc(C(F)(F)F)cc1)C2=O
active: UO-31 renal -85.2% | ACHN renal -98.4% | CCRF-CEM leukemia 2.47% | MOLT-4 leukemia 8.71%
inactive: SK-MEL-2 melanoma 103% | EKVX NSCLC 77.2% | SN12C renal 91.8% | TK-10 renal 85.4% | A498 renal 79%

COc1ccc(C(=O)c2c(N)c(C#N)cn2-c2ccc(Cl)cc2Cl)cc1
inactive: SK-MEL-2 melanoma 97% | EKVX NSCLC 93.6% | SN12C renal 100% | UO-31 renal 84.5% | TK-10 renal 105% | ACHN renal 98.1% | A498 renal 109% | CCRF-CEM leukemia 101% | MOLT-4 leukemia 90.7%

C#Cc1cc(OC)c(C(=O)Nc2ccc(F)cc2C(=O)Nc2cccc(S(=O)(=O)C(F)(F)F)c2)cn1
inactive: SK-MEL-2 melanoma 45.1% | EKVX NSCLC 13.9% | SN12C renal 17.1% | TK-10 renal 66.6%
active: UO-31 renal -85.1% | ACHN renal -57.4% | A498 renal -18.2% | CCRF-CEM leukemia -23.5%

CC(=O)c1cc(C(=O)N2c3ccccc3Sc3ccccc32)n2c1ccc1ccccc12
inactive: SK-MEL-2 melanoma 38.3% | EKVX NSCLC 78.4% | SN12C renal 86.7% | UO-31 renal 64.6% | TK-10 renal 107% | ACHN renal 50.1% | A498 renal 30.1% | CCRF-CEM leukemia 35.9% | MOLT-4 leukemia 54.7%

COc1ccc2c(c1)c(-c1nnc(N)nc1-c1c[nH]c3ccc(F)cc13)cn2C
inactive: SK-MEL-2 melanoma 36.3% | EKVX NSCLC 55.5% | SN12C renal 69.5% | UO-31 renal 75.6% | TK-10 renal 90% | ACHN renal 64.5% | CAKI-1 renal 41.6% | CCRF-CEM leukemia 22.3% | MOLT-4 leukemia 26.2%

CN1CCN(c2ccc(Nc3nc(NCCCNS(=O)(=O)c4cccc(F)c4)c4sccc4n3)cc2)CC1
inactive: SK-MEL-2 melanoma 96.8% | EKVX NSCLC 83.3% | SN12C renal 67.4% | UO-31 renal 54.2% | TK-10 renal 91.6% | A498 renal 67.6% | CCRF-CEM leukemia 19.2% | MOLT-4 leukemia 13.3%
active: ACHN renal 7.69%

O=c1c2ccccc2cc2n1CCN=C2c1ccccc1
inactive: SK-MEL-2 melanoma 99.8% | EKVX NSCLC 101% | SN12C renal 109% | UO-31 renal 78.6% | TK-10 renal 101% | ACHN renal 96.9% | A498 renal 89.4% | CCRF-CEM leukemia 100% | MOLT-4 leukemia 102%

CCc1cc(OC(=O)N2CCN(CCC(C)(COC(C)(C)C)COC(C)(C)C)CC2)ccc1Nc1cc(-c2ccc(-n3cccn3)cc2)[nH]n1
inactive: SK-MEL-2 melanoma 102% | EKVX NSCLC 66.1% | SN12C renal 62.1% | UO-31 renal 81.3% | TK-10 renal 103% | ACHN renal 81% | A498 renal 81.2% | CCRF-CEM leukemia 56.7% | MOLT-4 leukemia 52.9%

O=C(Nc1ccc(N2CCOCC2)cc1)Nc1ccc2c(ccn2C(=O)c2cccc(F)c2)c1
inactive: SK-MEL-2 melanoma 77.2% | EKVX NSCLC 73.9% | SN12C renal 74.2% | UO-31 renal 102% | TK-10 renal 86.9% | ACHN renal 61.8% | A498 renal 87.7% | CCRF-CEM leukemia 82.4% | MOLT-4 leukemia 83.6%

COc1cccc2c1C=CC1(O2)Oc2cccc(OC)c2C=C1C (configuration not stated)
active: A498 renal 5.37%
inactive: SK-MEL-2 melanoma 57.7% | EKVX NSCLC 47.7% | SN12C renal 49% | UO-31 renal 47% | TK-10 renal 103% | ACHN renal 40.4% | CCRF-CEM leukemia 10.1% | MOLT-4 leukemia 11.7%

Cc1ccc(NC(=O)Nc2nc3ccc([N+](=O)[O-])cc3s2)cc1
active: SK-MEL-2 melanoma -15.2% | EKVX NSCLC 4.01% | SN12C renal 3.41% | UO-31 renal 6.85% | TK-10 renal 4.02% | ACHN renal 1.63% | A498 renal -34.8%
inactive: CCRF-CEM leukemia 14.2% | MOLT-4 leukemia 17.2%

Cc1ccccc1Nc1nc(SC(C)C)nc(-c2ccccc2)c1C#N
active: UO-31 renal -40.2%
inactive: SK-MEL-2 melanoma 130% | EKVX NSCLC 73.2% | SN12C renal 12.1% | TK-10 renal 61.1% | ACHN renal 13.4% | A498 renal 53.5% | CCRF-CEM leukemia 80.9% | MOLT-4 leukemia 90.2%

O=C(CCCCCCNC(=O)C(O)(O)C(F)(F)F)Nc1ccc(-c2ccccc2)cc1
active: SK-MEL-2 melanoma -37.4% | UO-31 renal -1.11% | TK-10 renal 5.83% | ACHN renal -18.3% | CAKI-1 renal 2.61%
inactive: EKVX NSCLC 34.2% | SN12C renal 14.6% | CCRF-CEM leukemia 23.6% | MOLT-4 leukemia 14.1%

CN1CC[C@@H]2[C@@]3(C)CC[C@H](O)C(C)(C)[C@@H]3CC[C@@]2(C)[C@]2(C)CC[C@@]3(CO)CCC(C)(C)C[C@@H]3C12 (some centres not stated)
inactive: SK-MEL-2 melanoma 102% | EKVX NSCLC 100% | SN12C renal 91.9% | UO-31 renal 68.2% | TK-10 renal 117% | ACHN renal 99.8% | CAKI-1 renal 84.1% | CCRF-CEM leukemia 76.2% | MOLT-4 leukemia 75.4%
